# In article PMC7862700, “An all-to-all approach to the identification of sequence-specific readers for epigenetic DNA modifications on cytosine”:
# Legend:
# Test in all cases: DAPPL (digital affinity profiling via proximity ligation, sequencing); 10 mM Tris-HCl pH 7.5, 50 mM NaCl, 1 mM DTT, 4% glycerol, room temperature, 30 min; GST-TFs on glutathione beads, 16-mer random dsDNA library, 0.1% formaldehyde crosslink after washing; high values mean tight binding
# Settings in all cases: protein: recombinant; tags: N-terminal GST; dsDNA, one strand shown
# FLI1 = molecular target: T1, FLI1 (Homo sapiens, UniProt Q01543 1-452)
# T1 sequence: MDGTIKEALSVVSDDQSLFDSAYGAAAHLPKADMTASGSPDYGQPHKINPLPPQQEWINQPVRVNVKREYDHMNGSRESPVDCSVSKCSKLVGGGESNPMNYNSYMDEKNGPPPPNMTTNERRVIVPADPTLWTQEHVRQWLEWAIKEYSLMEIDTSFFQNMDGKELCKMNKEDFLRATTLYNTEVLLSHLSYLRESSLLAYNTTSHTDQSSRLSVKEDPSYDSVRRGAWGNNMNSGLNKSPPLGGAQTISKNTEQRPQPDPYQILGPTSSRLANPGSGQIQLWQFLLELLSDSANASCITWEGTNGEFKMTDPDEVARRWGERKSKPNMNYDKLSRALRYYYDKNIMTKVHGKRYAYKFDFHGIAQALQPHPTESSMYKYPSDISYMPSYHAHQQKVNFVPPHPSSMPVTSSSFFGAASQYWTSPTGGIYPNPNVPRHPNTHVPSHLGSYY
# Method in brief: (§1)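 After expression in yeast as GST fusions, human transcription factors were bound to glutathione beads, DNA-barcoded and mixed with a tag-only sample. The pools were incubated with 200 nmole of a 16-mer random double-stranded DNA library in Tris/NaCl/DTT/glycerol buffer (30 min, room temperature), washed and crosslinked with 0.1% formaldehyde. Proximity ligation with BsaI/T4 ligase ran for 1 h at 37 °C, before PCR amplification and sequencing on an Illumina NextSeq500. Binding signal is a hexamer's read frequency for a factor divided by its frequency for the tag-only sample.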
# ELK1 = molecular target: T2, ELK1 (Homo sapiens, UniProt P19419 1-428)
# T2 sequence: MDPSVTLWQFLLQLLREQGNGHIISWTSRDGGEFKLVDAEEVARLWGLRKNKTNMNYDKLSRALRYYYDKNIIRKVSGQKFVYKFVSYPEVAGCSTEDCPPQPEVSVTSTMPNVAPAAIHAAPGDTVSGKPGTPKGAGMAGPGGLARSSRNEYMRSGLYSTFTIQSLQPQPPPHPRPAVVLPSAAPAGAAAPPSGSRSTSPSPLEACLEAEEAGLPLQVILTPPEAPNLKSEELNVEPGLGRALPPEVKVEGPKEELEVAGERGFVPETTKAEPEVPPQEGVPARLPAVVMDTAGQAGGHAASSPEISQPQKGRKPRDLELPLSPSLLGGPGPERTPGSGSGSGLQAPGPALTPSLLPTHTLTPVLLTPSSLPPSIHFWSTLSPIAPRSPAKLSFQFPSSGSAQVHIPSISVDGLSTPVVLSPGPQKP
# Method in brief: as §1
# GABPA = molecular target: T3, GABPA (Homo sapiens, UniProt Q06546 1-454)
# T3 sequence: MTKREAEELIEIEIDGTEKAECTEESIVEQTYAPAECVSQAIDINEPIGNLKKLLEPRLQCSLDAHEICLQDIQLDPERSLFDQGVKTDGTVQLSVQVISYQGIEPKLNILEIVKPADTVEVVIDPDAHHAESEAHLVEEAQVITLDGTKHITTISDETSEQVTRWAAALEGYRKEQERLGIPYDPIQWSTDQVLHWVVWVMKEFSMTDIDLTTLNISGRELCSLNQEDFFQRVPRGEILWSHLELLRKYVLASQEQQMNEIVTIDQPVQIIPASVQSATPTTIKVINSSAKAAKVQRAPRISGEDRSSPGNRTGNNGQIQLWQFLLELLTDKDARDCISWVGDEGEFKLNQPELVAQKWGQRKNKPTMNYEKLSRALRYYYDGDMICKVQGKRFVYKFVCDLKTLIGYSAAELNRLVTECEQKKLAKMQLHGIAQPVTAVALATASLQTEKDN
# Method in brief: as §1
# EHF = molecular target: T4, EHF (Homo sapiens, UniProt Q9NZC4 1-300)
# T4 sequence: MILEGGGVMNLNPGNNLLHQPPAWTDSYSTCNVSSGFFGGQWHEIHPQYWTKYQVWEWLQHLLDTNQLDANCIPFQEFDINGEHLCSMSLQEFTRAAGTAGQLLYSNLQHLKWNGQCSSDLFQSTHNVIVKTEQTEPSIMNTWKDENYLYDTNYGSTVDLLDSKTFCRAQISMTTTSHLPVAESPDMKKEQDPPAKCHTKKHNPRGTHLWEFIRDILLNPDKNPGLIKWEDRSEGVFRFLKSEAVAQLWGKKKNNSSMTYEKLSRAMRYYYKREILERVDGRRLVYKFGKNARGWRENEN
# Method in brief: as §1
# SPI1 = SPI1 (Homo sapiens, UniProt P17947 1-270)
# Method in brief: as §1
# SPIB = SPIB (Homo sapiens, UniProt Q01892 1-262)
# Method in brief: as §1
# ELK3 = molecular target: T5, ELK3 (Homo sapiens, UniProt P41970 1-407)
# T5 sequence: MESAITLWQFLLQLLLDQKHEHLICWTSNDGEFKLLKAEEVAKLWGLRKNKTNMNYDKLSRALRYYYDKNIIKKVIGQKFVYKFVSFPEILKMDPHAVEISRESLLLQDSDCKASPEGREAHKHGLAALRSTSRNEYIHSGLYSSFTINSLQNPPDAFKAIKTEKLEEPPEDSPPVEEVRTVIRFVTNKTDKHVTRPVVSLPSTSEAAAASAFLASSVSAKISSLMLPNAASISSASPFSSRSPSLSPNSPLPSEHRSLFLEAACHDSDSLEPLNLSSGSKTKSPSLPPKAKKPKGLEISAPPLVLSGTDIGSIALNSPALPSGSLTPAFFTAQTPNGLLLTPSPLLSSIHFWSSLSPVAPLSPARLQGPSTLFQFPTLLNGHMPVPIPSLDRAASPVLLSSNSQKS
# Method in brief: as §1
# ETV5 = ETV5 (Homo sapiens, UniProt P41161 1-510)
# Method in brief: as §1
# SPIC = molecular target: T6, SPIC (Homo sapiens, UniProt Q8N5J4 1-248)
# T6 sequence: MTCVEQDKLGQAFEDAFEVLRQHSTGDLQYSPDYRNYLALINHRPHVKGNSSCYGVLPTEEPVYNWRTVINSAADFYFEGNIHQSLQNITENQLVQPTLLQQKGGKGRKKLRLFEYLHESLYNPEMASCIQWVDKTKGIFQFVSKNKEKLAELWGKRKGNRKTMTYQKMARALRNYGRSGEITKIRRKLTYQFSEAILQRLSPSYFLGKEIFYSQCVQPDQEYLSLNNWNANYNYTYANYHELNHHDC
# Method in brief: as §1
# ELF4 = ELF4 (Homo sapiens, UniProt Q99607 1-663)
# Method in brief: as §1
# ETV1 = ETV1 (Homo sapiens, UniProt P50549 1-477)
# Method in brief: as §1
# ERF = molecular target: T7, ERF (Homo sapiens, UniProt P50548 1-548)
# T7 sequence: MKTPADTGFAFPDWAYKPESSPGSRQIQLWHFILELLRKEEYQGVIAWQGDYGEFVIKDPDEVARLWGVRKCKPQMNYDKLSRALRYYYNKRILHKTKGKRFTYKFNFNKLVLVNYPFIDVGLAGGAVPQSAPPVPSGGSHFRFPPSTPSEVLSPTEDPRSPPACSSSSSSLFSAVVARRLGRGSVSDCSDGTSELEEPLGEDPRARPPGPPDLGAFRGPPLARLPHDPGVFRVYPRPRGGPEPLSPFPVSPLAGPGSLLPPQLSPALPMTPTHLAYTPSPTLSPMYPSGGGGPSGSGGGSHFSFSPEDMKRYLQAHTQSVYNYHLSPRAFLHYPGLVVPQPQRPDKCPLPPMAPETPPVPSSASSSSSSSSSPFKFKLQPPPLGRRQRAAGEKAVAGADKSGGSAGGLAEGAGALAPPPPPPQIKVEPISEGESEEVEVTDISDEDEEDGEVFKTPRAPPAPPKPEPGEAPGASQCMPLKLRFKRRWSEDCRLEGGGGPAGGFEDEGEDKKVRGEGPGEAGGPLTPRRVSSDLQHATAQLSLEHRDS
# Method in brief: as §1
# ETV3L = molecular target: T8, ETV3L (Homo sapiens, UniProt Q6ZN32 1-361)
# T8 sequence: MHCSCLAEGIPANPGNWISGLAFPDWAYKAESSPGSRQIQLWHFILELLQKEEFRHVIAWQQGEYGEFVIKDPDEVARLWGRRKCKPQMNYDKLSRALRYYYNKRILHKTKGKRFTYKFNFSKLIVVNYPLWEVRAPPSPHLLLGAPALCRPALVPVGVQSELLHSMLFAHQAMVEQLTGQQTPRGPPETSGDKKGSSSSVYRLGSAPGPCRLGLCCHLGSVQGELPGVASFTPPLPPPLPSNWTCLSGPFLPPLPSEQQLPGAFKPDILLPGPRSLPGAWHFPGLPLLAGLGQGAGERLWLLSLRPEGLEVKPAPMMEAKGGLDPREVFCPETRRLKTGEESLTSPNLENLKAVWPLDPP
# Method in brief: as §1
# ETV3 = molecular target: T9, ETV3 (Homo sapiens, UniProt P41162-2 1-143)
# T9 sequence: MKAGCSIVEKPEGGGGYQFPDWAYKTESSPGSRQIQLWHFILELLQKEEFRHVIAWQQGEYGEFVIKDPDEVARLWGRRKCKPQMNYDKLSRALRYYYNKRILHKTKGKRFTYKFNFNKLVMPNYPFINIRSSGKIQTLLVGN
# Method in brief: as §1
# ETV6 = ETV6 (Homo sapiens, UniProt P41212 1-452)
# Method in brief: as §1
# Sequence of ETV5 (P41161 whole entry): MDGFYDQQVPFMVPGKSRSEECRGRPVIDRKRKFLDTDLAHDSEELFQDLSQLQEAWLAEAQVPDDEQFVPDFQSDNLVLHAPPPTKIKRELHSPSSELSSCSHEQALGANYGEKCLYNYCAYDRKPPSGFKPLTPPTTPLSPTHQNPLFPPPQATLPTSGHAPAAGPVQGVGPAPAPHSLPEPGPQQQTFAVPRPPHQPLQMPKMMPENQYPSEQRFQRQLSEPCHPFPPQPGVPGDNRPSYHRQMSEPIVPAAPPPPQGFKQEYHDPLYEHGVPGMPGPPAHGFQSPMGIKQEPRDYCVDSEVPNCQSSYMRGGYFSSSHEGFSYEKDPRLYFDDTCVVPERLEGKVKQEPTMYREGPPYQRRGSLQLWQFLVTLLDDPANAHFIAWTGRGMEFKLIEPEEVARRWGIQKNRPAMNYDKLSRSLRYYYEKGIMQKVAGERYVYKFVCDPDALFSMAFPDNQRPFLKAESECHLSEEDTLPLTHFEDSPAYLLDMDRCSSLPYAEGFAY
# Sequence of ETV6 (P41212 whole entry): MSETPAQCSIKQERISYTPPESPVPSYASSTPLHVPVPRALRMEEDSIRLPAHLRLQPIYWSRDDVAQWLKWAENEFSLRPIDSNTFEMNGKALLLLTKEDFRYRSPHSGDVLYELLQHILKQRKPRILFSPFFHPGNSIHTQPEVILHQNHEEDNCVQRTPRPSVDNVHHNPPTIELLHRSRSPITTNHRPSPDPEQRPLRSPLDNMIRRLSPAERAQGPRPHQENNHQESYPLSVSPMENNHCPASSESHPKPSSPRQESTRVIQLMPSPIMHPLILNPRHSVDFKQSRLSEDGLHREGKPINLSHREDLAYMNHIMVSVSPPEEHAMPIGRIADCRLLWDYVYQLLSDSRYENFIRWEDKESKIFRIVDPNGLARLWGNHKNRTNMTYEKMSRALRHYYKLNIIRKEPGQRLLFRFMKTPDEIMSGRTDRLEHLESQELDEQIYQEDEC
# Sequence of ETV1 (P50549 whole entry): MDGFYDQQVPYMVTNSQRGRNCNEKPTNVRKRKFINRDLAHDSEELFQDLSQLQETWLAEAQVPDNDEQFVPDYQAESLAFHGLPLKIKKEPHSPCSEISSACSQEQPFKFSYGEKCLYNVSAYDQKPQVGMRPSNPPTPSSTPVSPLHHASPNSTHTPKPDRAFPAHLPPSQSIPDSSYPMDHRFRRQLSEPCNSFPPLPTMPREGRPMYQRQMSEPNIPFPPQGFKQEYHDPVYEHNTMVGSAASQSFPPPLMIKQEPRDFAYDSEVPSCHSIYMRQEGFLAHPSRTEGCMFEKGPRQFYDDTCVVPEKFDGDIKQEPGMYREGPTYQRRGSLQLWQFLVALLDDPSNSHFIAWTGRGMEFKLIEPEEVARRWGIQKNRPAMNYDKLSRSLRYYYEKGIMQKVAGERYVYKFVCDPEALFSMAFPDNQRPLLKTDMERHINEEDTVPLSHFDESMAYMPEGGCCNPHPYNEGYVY
# Sequence of SPIB (Q01892 whole entry): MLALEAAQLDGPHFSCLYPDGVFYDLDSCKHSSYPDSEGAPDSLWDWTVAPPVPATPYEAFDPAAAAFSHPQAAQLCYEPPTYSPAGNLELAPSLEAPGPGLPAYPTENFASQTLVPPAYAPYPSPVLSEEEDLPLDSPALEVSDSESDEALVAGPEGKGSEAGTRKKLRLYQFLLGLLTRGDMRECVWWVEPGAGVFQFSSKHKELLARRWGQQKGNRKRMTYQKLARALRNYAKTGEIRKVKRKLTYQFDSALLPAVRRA
# Sequence of ELF4 (Q99607 whole entry): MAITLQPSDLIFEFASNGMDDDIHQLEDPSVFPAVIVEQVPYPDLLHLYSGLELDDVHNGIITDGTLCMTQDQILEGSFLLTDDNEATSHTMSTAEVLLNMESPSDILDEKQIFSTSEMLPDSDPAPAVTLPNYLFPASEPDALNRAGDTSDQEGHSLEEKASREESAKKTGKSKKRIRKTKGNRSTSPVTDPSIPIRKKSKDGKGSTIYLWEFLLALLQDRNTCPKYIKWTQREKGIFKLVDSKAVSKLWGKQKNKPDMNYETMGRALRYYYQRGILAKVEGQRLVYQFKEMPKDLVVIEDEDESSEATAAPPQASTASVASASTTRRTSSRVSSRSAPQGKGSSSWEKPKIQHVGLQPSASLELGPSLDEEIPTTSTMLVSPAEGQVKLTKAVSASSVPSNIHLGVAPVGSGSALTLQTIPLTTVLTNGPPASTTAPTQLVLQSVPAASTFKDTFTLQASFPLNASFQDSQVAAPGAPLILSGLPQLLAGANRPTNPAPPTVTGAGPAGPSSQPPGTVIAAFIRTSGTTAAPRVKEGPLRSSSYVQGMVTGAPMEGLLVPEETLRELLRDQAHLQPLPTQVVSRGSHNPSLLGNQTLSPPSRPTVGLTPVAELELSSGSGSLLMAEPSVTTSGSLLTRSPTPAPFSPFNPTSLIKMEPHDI
sequence,measurement,setting,value
GCGCGC,binding signal,FLI1,"1 fold enrichment (6-mer frequency, TF over GST control)"
same,binding signal,ELK1,"1.11 fold enrichment (6-mer frequency, TF over GST control)"
same,binding signal,GABPA,"1.05 fold enrichment (6-mer frequency, TF over GST control)"
same,binding signal,EHF,"1.06 fold enrichment (6-mer frequency, TF over GST control)"
same,binding signal,SPI1,"1.05 fold enrichment (6-mer frequency, TF over GST control)"
same,binding signal,SPIB,"1.18 fold enrichment (6-mer frequency, TF over GST control)"
same,binding signal,ELK3,"1.01 fold enrichment (6-mer frequency, TF over GST control)"
same,binding signal,ETV5,"1.08 fold enrichment (6-mer frequency, TF over GST control)"
same,binding signal,SPIC,"1.15 fold enrichment (6-mer frequency, TF over GST control)"
same,binding signal,ELF4,"1.08 fold enrichment (6-mer frequency, TF over GST control)"
same,binding signal,ETV1,"1.09 fold enrichment (6-mer frequency, TF over GST control)"
same,binding signal,ERF,"1.22 fold enrichment (6-mer frequency, TF over GST control)"
same,binding signal,ETV3L,"1 fold enrichment (6-mer frequency, TF over GST control)"
same,binding signal,ETV3,"1.02 fold enrichment (6-mer frequency, TF over GST control)"
same,binding signal,ETV6,"1.03 fold enrichment (6-mer frequency, TF over GST control)"
